# Data from paper PMC7862700, “An all-to-all approach to the identification of sequence-specific readers for epigenetic DNA modifications on cytosine”.
# Key:
# Assay in all cases: DAPPL (digital affinity profiling via proximity ligation, sequencing); 10 mM Tris-HCl pH 7.5, 50 mM NaCl, 1 mM DTT, 4% glycerol, room temperature, 30 min; GST-TFs on glutathione beads, 16-mer random dsDNA library, 0.1% formaldehyde crosslink after washing; high values mean tight binding
# FLI1 = target: T1, FLI1 (Homo sapiens, UniProt Q01543 1-452); details: protein: recombinant; tags: N-terminal GST; dsDNA, one strand shown
# T1 sequence: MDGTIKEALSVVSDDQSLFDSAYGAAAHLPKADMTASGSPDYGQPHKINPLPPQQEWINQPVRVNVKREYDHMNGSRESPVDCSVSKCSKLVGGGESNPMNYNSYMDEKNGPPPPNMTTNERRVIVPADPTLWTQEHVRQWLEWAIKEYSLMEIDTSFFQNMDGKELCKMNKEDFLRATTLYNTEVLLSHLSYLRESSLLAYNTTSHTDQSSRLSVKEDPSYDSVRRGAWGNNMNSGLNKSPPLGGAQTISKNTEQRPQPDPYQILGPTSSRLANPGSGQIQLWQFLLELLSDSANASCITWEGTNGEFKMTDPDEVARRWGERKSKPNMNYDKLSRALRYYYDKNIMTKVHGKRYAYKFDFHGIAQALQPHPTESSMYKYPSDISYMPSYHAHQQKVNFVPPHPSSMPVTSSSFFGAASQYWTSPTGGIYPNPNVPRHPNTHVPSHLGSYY
# Method in brief: (§1)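 Human transcription factors fused to GST were expressed in yeast, captured on glutathione beads, given DNA barcodes and pooled with a GST-only negative control. Pools were incubated with 200 nmole of a 16-mer random double-stranded DNA library in Tris/NaCl/DTT/glycerol buffer at room temperature for 30 min. They were then washed, crosslinked with 0.1% formaldehyde, proximity-ligated (BsaI/T4 ligase, 1 h, 37 °C), PCR-amplified and sequenced on an Illumina NextSeq500. Binding signal is each 6-mer's read frequency for a factor divided by its frequency for the GST control.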
# ELK1 = target: T2, ELK1 (Homo sapiens, UniProt P19419 1-428); details: protein: recombinant; tags: N-terminal GST; dsDNA, one strand shown
# T2 sequence: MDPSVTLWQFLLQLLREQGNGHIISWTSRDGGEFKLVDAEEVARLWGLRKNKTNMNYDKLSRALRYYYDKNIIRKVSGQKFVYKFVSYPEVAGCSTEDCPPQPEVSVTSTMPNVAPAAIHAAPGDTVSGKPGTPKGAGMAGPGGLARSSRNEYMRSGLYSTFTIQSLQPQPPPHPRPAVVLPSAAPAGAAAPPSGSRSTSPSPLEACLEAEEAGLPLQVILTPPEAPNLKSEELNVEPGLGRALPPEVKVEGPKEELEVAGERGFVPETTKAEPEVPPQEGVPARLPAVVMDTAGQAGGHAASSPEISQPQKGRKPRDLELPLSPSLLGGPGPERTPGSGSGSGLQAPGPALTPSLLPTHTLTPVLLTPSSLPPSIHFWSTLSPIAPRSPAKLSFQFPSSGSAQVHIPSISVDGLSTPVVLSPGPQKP
# Method in brief: as §1
# GABPA = target: T3, GABPA (Homo sapiens, UniProt Q06546 1-454); details: protein: recombinant; tags: N-terminal GST; dsDNA, one strand shown
# T3 sequence: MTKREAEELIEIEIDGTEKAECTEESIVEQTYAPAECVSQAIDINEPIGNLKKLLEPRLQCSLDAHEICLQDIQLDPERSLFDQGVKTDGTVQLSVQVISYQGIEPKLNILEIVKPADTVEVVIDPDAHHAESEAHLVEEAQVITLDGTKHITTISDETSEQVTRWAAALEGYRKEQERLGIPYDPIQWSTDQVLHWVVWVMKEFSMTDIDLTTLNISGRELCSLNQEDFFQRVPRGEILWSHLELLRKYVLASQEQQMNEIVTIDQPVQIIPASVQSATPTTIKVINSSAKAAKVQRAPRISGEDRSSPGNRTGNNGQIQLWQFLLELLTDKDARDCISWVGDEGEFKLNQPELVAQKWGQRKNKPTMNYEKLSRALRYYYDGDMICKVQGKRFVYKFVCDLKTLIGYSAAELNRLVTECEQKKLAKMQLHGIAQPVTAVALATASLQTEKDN
# Method in brief: as §1
# ERG = target: T4, ERG (Homo sapiens, UniProt P11308 1-479); details: protein: recombinant; tags: N-terminal GST; dsDNA, one strand shown
# T4 sequence: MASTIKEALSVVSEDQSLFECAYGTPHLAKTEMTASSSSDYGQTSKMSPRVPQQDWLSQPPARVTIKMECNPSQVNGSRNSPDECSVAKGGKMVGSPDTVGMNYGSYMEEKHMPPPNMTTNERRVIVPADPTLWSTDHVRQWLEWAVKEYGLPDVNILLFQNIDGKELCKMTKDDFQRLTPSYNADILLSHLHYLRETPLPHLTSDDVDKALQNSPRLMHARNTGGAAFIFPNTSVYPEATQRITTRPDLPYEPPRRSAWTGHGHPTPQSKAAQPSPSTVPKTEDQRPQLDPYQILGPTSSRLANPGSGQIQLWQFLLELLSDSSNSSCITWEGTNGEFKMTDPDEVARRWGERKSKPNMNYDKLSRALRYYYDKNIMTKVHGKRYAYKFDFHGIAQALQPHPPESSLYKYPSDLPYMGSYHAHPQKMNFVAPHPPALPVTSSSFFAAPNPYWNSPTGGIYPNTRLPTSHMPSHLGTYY
# Method in brief: as §1
# ELF1 = ELF1 (Homo sapiens, UniProt P32519 1-619); details: protein: recombinant; tags: N-terminal GST; dsDNA, one strand shown
# Method in brief: as §1
# EHF = target: T5, EHF (Homo sapiens, UniProt Q9NZC4 1-300); details: protein: recombinant; tags: N-terminal GST; dsDNA, one strand shown
# T5 sequence: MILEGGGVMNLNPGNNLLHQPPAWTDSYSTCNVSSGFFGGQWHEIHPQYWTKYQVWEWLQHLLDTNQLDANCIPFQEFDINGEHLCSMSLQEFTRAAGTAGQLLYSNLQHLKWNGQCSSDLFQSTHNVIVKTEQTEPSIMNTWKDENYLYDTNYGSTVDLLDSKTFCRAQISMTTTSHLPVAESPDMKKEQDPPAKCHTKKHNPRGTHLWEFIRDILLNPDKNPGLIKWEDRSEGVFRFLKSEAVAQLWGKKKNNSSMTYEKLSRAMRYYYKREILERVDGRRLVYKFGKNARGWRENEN
# Method in brief: as §1
# SPI1 = SPI1 (Homo sapiens, UniProt P17947 1-270); details: protein: recombinant; tags: N-terminal GST; dsDNA, one strand shown
# Method in brief: as §1
# SPIB = SPIB (Homo sapiens, UniProt Q01892 1-262); details: protein: recombinant; tags: N-terminal GST; dsDNA, one strand shown
# Method in brief: as §1
# ELK3 = target: T6, ELK3 (Homo sapiens, UniProt P41970 1-407); details: protein: recombinant; tags: N-terminal GST; dsDNA, one strand shown
# T6 sequence: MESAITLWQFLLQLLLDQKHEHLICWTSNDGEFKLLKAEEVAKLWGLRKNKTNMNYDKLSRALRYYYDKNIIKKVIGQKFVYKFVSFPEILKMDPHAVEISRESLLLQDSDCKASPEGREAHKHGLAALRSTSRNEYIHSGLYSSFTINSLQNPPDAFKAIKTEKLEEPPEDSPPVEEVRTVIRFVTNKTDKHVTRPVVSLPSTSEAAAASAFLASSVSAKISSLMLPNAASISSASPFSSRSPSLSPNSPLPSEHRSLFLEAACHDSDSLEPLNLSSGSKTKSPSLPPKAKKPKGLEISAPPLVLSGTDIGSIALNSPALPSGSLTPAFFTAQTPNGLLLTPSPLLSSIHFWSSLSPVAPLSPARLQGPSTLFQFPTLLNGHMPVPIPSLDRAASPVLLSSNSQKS
# Method in brief: as §1
# FEV = target: T7, FEV (Homo sapiens, UniProt Q99581 1-238); details: protein: recombinant; tags: N-terminal GST; dsDNA, one strand shown
# T7 sequence: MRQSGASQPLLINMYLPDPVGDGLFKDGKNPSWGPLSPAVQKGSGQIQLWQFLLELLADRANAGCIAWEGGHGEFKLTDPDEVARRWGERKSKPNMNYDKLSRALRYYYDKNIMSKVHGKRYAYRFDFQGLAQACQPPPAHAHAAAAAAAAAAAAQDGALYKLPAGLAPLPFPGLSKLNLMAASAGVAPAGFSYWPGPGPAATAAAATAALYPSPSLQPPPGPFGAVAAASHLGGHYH
# Method in brief: as §1
# ETV5 = ETV5 (Homo sapiens, UniProt P41161 1-510); details: protein: recombinant; tags: N-terminal GST; dsDNA, one strand shown
# Method in brief: as §1
# HSF1 = HSF1 (Homo sapiens, UniProt Q00613 1-529); details: protein: recombinant; tags: N-terminal GST; chain copies: 3; dsDNA, one strand shown
# Method in brief: as §1
# SPIC = target: T8, SPIC (Homo sapiens, UniProt Q8N5J4 1-248); details: protein: recombinant; tags: N-terminal GST; dsDNA, one strand shown
# T8 sequence: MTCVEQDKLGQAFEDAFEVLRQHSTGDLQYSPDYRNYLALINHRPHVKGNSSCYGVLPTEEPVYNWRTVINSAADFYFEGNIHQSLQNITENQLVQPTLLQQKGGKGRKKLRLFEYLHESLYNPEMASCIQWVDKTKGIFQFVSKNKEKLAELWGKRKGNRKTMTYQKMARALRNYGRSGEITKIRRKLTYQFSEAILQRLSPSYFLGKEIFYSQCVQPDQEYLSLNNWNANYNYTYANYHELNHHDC
# Method in brief: as §1
# ELF4 = ELF4 (Homo sapiens, UniProt Q99607 1-663); details: protein: recombinant; tags: N-terminal GST; dsDNA, one strand shown
# Method in brief: as §1
# ELK4 = target: T9, ELK4 (Homo sapiens, UniProt P28324-2 1-405); details: protein: recombinant; tags: N-terminal GST; dsDNA, one strand shown
# T9 sequence: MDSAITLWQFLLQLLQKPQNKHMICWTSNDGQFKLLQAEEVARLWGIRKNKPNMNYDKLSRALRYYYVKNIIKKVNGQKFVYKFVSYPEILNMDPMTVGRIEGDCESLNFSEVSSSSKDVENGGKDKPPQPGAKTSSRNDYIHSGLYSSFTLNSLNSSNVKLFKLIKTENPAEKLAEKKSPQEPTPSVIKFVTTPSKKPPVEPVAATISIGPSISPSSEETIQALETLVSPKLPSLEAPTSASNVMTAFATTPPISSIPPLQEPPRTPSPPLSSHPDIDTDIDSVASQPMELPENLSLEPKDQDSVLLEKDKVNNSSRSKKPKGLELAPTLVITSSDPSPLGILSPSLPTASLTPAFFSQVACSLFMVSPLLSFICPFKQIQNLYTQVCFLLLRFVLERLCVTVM
# Method in brief: as §1
# ETV2 = target: T10, ETV2 (Homo sapiens, UniProt O00321 1-342); details: protein: recombinant; tags: N-terminal GST; dsDNA, one strand shown
# T10 sequence: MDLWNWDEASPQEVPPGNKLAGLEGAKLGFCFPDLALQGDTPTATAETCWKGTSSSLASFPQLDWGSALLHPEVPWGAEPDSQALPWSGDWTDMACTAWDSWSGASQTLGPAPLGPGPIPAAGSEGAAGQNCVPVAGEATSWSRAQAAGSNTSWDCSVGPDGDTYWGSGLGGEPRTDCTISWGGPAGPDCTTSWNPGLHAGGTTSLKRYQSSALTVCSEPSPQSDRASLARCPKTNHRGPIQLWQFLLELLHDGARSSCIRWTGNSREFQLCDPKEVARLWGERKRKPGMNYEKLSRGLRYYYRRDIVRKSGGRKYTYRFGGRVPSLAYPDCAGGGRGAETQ
# Method in brief: as §1
# ELF3 = target: T11, ELF3 (Homo sapiens, UniProt P78545 1-371); details: protein: recombinant; tags: N-terminal GST; dsDNA, one strand shown
# T11 sequence: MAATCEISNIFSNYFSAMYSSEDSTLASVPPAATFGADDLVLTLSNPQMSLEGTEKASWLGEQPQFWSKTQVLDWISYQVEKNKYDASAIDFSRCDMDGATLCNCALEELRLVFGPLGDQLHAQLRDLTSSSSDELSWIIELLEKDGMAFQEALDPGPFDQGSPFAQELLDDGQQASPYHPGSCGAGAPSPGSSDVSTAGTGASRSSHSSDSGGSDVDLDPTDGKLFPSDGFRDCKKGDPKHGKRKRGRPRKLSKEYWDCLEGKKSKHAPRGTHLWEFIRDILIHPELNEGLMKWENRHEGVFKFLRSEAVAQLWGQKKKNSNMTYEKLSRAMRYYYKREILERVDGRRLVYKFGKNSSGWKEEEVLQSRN
# Method in brief: as §1
# CRX = CRX (Homo sapiens, UniProt O43186 1-299); details: protein: recombinant; tags: N-terminal GST; dsDNA, one strand shown
# Method in brief: as §1
# ETV1 = ETV1 (Homo sapiens, UniProt P50549 1-477); details: protein: recombinant; tags: N-terminal GST; dsDNA, one strand shown
# Method in brief: as §1
# Chain of ETV1 (P50549 whole entry): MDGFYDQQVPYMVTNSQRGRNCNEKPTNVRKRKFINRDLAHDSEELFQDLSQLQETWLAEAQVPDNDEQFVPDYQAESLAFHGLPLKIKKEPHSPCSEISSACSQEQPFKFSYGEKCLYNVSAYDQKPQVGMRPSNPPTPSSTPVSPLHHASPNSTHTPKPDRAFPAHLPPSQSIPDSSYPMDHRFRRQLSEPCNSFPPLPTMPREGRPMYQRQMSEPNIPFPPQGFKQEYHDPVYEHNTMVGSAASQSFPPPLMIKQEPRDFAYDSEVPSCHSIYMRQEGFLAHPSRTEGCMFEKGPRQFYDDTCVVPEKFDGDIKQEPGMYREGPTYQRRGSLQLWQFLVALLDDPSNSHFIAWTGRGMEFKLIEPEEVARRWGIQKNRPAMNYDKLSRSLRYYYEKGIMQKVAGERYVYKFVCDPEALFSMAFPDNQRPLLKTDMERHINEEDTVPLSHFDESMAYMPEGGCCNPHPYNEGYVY
# Chain of ELF4 (Q99607 whole entry): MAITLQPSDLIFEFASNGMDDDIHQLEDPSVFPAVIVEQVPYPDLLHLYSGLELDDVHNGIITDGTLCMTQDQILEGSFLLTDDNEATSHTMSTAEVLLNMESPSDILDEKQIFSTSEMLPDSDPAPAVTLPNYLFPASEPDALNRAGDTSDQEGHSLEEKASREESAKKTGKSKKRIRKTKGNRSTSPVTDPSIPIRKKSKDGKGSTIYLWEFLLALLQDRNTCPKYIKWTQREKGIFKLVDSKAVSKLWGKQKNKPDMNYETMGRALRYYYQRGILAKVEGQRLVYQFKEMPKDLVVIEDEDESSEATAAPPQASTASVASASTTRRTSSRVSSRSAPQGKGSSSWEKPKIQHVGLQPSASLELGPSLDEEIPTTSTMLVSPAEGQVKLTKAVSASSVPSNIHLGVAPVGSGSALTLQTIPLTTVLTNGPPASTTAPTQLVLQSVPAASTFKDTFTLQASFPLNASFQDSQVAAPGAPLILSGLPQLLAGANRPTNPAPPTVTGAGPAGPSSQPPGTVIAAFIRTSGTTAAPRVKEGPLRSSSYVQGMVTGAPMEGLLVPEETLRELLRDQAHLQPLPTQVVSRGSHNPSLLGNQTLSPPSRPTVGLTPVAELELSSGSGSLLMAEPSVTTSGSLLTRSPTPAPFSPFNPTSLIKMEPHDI
# Chain of SPIB (Q01892 whole entry): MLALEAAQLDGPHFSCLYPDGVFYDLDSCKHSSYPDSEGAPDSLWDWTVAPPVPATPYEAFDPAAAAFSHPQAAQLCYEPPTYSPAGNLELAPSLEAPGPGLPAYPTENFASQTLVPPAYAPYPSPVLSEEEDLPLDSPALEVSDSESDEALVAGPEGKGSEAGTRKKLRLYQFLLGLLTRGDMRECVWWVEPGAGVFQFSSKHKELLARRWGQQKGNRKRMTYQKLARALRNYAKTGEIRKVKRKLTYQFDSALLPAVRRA
# Chain of ELF1 (P32519 whole entry): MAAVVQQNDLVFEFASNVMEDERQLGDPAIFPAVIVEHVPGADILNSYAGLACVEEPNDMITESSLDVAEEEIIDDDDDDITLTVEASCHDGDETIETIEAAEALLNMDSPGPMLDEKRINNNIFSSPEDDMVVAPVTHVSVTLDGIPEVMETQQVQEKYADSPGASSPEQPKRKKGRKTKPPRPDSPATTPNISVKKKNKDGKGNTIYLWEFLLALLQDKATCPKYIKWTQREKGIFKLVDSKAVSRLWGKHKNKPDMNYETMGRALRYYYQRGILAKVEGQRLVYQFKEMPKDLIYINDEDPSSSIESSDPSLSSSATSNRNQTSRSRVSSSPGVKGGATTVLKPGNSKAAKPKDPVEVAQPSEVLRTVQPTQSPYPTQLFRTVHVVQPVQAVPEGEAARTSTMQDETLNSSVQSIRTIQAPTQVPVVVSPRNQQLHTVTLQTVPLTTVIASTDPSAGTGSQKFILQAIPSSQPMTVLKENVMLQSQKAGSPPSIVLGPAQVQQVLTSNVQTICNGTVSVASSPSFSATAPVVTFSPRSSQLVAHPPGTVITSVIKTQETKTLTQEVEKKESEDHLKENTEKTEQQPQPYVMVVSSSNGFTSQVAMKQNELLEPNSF
# Chain of ETV5 (P41161 whole entry): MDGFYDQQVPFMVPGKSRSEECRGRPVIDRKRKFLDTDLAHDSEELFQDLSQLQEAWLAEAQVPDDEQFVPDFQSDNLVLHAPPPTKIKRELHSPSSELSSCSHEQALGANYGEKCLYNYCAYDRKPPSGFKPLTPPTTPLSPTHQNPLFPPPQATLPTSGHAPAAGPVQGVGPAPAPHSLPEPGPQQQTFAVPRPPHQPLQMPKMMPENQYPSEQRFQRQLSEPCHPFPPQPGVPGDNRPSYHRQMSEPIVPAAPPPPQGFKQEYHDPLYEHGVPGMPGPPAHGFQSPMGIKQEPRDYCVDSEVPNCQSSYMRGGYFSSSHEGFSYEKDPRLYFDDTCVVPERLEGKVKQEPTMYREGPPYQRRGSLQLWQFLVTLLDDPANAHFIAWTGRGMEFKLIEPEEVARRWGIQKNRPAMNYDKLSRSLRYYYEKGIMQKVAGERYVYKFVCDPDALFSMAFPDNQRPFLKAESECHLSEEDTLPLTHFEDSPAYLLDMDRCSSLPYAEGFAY
# Chain of CRX (O43186 whole entry): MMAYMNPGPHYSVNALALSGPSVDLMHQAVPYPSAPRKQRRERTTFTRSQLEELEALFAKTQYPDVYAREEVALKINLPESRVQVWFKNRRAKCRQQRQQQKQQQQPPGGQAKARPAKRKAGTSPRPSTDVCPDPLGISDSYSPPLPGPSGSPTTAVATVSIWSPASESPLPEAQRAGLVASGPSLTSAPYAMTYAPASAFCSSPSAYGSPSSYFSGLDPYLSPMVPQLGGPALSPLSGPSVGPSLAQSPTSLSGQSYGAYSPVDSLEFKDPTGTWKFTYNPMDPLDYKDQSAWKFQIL
# Chain of HSF1 (Q00613 whole entry): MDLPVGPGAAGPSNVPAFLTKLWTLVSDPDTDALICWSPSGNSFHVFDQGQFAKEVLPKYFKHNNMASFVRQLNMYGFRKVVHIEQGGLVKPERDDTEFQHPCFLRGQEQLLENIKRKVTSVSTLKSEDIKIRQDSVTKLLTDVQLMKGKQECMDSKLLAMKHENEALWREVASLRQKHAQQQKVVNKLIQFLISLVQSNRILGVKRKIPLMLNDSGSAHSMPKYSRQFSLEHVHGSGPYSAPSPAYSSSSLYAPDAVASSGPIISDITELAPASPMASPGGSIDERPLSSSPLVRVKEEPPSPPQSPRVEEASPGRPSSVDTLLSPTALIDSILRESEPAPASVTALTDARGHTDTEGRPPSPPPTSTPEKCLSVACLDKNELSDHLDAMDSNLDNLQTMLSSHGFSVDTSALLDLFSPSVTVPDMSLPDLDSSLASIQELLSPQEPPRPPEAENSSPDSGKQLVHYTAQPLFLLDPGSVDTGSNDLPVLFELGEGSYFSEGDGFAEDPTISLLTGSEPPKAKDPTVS
sequence,measurement,setting,value
GTTCTT,binding signal,FLI1,"1.19 fold enrichment (6-mer frequency, TF over GST control)"
same,binding signal,ELK1,"1.22 fold enrichment (6-mer frequency, TF over GST control)"
same,binding signal,GABPA,"1.09 fold enrichment (6-mer frequency, TF over GST control)"
same,binding signal,ERG,"1.19 fold enrichment (6-mer frequency, TF over GST control)"
same,binding signal,ELF1,"1.18 fold enrichment (6-mer frequency, TF over GST control)"
same,binding signal,EHF,"1.08 fold enrichment (6-mer frequency, TF over GST control)"
same,binding signal,SPI1,"1.09 fold enrichment (6-mer frequency, TF over GST control)"
same,binding signal,SPIB,"1.17 fold enrichment (6-mer frequency, TF over GST control)"
same,binding signal,ELK3,"1.35 fold enrichment (6-mer frequency, TF over GST control)"
same,binding signal,FEV,"1.11 fold enrichment (6-mer frequency, TF over GST control)"
same,binding signal,ETV5,"1.23 fold enrichment (6-mer frequency, TF over GST control)"
same,binding signal,HSF1,"1.36 fold enrichment (6-mer frequency, TF over GST control)"
same,binding signal,SPIC,"1.12 fold enrichment (6-mer frequency, TF over GST control)"
same,binding signal,ELF4,"1.18 fold enrichment (6-mer frequency, TF over GST control)"
same,binding signal,ELK4,"1.23 fold enrichment (6-mer frequency, TF over GST control)"
same,binding signal,ETV2,"1.15 fold enrichment (6-mer frequency, TF over GST control)"
same,binding signal,ELF3,"1.31 fold enrichment (6-mer frequency, TF over GST control)"
same,binding signal,CRX,"1.12 fold enrichment (6-mer frequency, TF over GST control)"
same,binding signal,ETV1,"1.21 fold enrichment (6-mer frequency, TF over GST control)"
